Screening data as filed in PubChem BioAssay.
Hits are enriched below; roughly 19% of the tested compounds scored in any of these assays.
TDP1 cell CPT: DT40-hTDP1 cell growth loss with CPT | chicken DT40 Tdp1-/-;hTDP1 cells + 20 nM CPT, ATP luminescence, 48 h | Potency, µM (highest dose often 46.2 µM), most hits filed as inhibitors | 12% of 420,000 active; note: nearly all actives have a fitted effect of over 55% in size
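Chicken DT40 Tdp1-/- cells complemented with human TDP1, 400 cells/well, exposed to compounds plus 20 nM camptothecin for at least 48 h at 37 C; viability read as ATP content by CellTiter-Glo luminescence.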
HT1080 IDH1KD tx: HT-1080 IDH1 knockdown cell toxicity (counter line); 2% of 360,000 active; Potency, µM (doses to about 46.1 µM), hits mostly cytotoxic; HT-1080 IDH1 knockdown viability, ATP luminescence, 48 h
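% activity derives from luminescence (CellTiter-Glo), normalised to DMSO and no-cell wells. HT-1080-IDH1KD cells, 750/well, had 48 h compound exposure at 37 °C.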
HT1080NT lethal: kills 2HG-producing HT-1080-NT fibrosarcoma cells; 1.6% of 360,000 active; Potency, µM (top dose mostly 46.1 µM), actives largely listed as cytotoxic; AID 686970; HT-1080-NT fibrosarcoma viability, CellTiter-Glo ATP luminescence, 48 h;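 note: NT is the 2HG producing partner of a matched IDH1 knockdown line; nearly all actives have a fitted effect of over 55% in size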
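A 48-hour cytotoxicity screen used HT-1080-NT cells plated 2 hours before compound delivery. ATP-based CellTiter-Glo luminescence measured viability, normalized to DMSO and no-cell controls.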
IL-1B inflam inh: blocks inflammasome-driven IL-1 beta release. activity change, % at 57.5 µM. 4.7% of 360,000 active. THP-1 LPS/ATP IL-1B secretion, AlphaLISA, 16 h; hits give low values; in the data active = activity change below about -50%; inconclusive = mostly about -30% to -49%
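Secreted IL-1B measured by AlphaLISA bead assay after 16 h compound exposure of THP-1 cells; compounds (final up to 57.5 uM) added 1 h before LPS (250 ng/mL) and ATP (1.25 mM) stimulation; lower signal means less secretion.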
TDP1 cell noCPT: qHTS for Inhibitors of human tyrosyl-DNA phosphodiesterase 1 (TDP1): qHTS in cells in absence of CPT | DT40 Tdp1-/- hTDP1 cells, no CPT, ATP luminescence, 48 h | Potency, µM (titrated, usually from 46.2 µM), most hits filed as inhibitors | 15% of 420,000 active | AID 686978, 2013; note: nearly all actives have a fitted effect of over 55% in size
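Seeded 400 DT40-hTDP1 cells/well (vehicle DMSO, no 20 nM CPT); pinned compounds; ≥48 hr at 37 °C; CellTiter-Glo luminescence as viability measure.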
Numbers stand for hits; 0 = inactive; ? = inconclusive; - = not tested or not shown; [ ] = another dose, or the depositor's remark. Unless noted, calls come from the whole dose curve; as a rule, active = well fitted curve in the direction sought with a large enough effect; inconclusive = small, poorly fitted or top-dose-only effect, or another doubt; inactive = no such curve, though single readings can be large; an effect the other way counts as inactive or inconclusive.

SMILES | TDP1 cell CPT | HT1080 IDH1KD tx | HT1080NT lethal | IL-1B inflam inh | TDP1 cell noCPT
CCOc1cc(S(=O)(=O)NCc2ccco2)c(OCC)cc1-n1cnnn1 | 0 | 0 | 0 | 0 | 0
CCO[C@H]1OC(C(=O)N2CCCCCCC2)=C[C@@H](c2ccccc2)[C@@H]1CCCO | ? | 0 | 0 | 0 | ?
O=C(COCc1cc(-c2ccc3c(c2)OCO3)on1)N1CCN(c2ccc(F)cc2)CC1 | 0 | 0 | 0 | 0 | ?
COc1ccc(-c2cnc3c(NC(C)=O)cc(-c4ccccc4OC)cn23)cc1OC | 11.6µM | 25.9µM | ? | - | 0
Cc1ccc(C)c(Nc2cc(C(=O)NCCCN(C)C3CCCCC3)c3ccccc3n2)c1 | ? | - | - | - | 14.6µM
O=C(NCCc1ccccc1Cl)c1sc2ncccc2c1-n1cccc1 | 23µM | - | - | - | ?
Oc1ccc(NCc2cccc(OCc3ccccc3)c2)cc1 | 14.6µM | ? | ? | 0 | 20.6µM
COc1ccc(CNC(=O)C(C)n2c(=O)cc(C)c3c(C)nn(-c4ccccc4)c32)cc1 (configuration not stated) | 0 | - | - | - | 0
CCCSc1ncc(Cl)c(C(=O)Nc2scc(-c3ccc(C)cc3)c2C(=O)OCC)n1 | 0 | - | - | - | 0
COc1cc(NC(=O)c2cccnc2)c(Cl)cc1NC(=O)c1ccccc1 | 0 | 0 | 0 | 0 | ?
Cn1cnnc1Sc1cc(N2CCN(S(=O)(=O)c3ccc(Cl)c(Cl)c3)CC2)ccc1[N+](=O)[O-] | ? | 0 | 0 | 0 | 15µM
CC(Cc1ccccn1)NC(=O)CCc1nnc(C2CCCCC2)o1 (configuration not stated) | 0 | 0 | ? | 0 | 0
Cc1cc(NC(=O)NC(=O)c2ccccc2NC(=O)CN)ccc1Oc1ncc(Br)cn1 | 0.82µM | ? | 0.52µM | 0 | 0.58µM
Cc1c(C(=O)NCc2ccco2)sc2nc(-c3ccccc3)cn12 | ? | ? | ? | 0 | ?
COc1ccc(Cc2nc3c4c(ncn3n2)Oc2ccc3ccccc3c2C4c2ccc(OC)c(OC)c2)cc1 (configuration not stated) | 0 | 0 | 0 | 0 | 0
CCc1nc2c(c(=O)c3ccccc3n2C)c(=O)n1-c1ccc(F)cc1 | 0 | 0 | 0 | 0 | ?
CCCCC(=O)Nc1ccc(C)c(S(=O)(=O)N2CCCCCC2)c1 | ? | 0 | 0 | -63.6 | ?
CC(C)c1cc(=O)n2c(nc3ccccc32)[nH]1 | ? | 0 | 0 | 0 | ?
CCN1CCN(C(=O)C2CCN(Cc3cc(Cl)ccc3O)CC2)CC1 | 0 | 0 | ? | -77 | 0
CCOc1cccc(/C=C/c2ccc3cccc(O)c3n2)c1OC | 20.6µM | ? | ? | 0 | 18.4µM
CCCCCCCCN1C(=O)[C@H](CC(=O)NCc2ccc(OC)c(OC)c2)C[C@@]2(C(=O)OCC)CCCC=C12 | ? | ? | ? | -77 | ?
O=C(CSc1oc(-c2cccs2)nc1S(=O)(=O)c1ccccc1)Nc1ccc(F)cc1 | 16.4µM | - | - | - | ?
COC(=O)c1cn(C(=O)c2ccc3c(c2)OCO3)c2ccccc12 | ? | 0 | 0 | 0 | 16µM
C=Cn1cc[n+](CC(=O)c2cccs2)c1 | 0 | 0 | 0 | 0 | 0
O=C(NCc1ccc(Cl)cc1)C1CCC(=O)N(C2CC2)C1 (configuration not stated) | 0 | 0 | 0 | 0 | 0
SMILES | TDP1 cell CPT | HT1080 IDH1KD tx | HT1080NT lethal | IL-1B inflam inh | TDP1 cell noCPT
Cc1nc2ccccc2c2oc(C(=O)NCCCN3CC(C)CC(C)C3)cc12 (configuration not stated) | ? | 0 | 0 | 0 | 0
O=C(NCc1ccco1)C12CN(Cc3ccccc3)CC1C(c1ccc([N+](=O)[O-])cc1)=NO2 (configuration not stated) | 16µM | 0 | 0 | 0 | ?
CN1CCC(NCCC(c2ccc(F)cc2)c2ccc(Cl)cc2)CC1 (configuration not stated) | 5.8µM | 5.2µM | 4.1µM | -103 | 5.8µM
CCCS(=O)(=O)N1CCN(S(=O)(=O)c2ccccc2[N+](=O)[O-])CC1 | 0 | 0 | 0 | 0 | 0
O=C(c1ccc2c(c1)OCCO2)N1CCN(Cc2ccccc2)CC1 | 0 | 0 | 0 | ? | 0
COc1cc(C(O)c2nc(-c3cccc(C(C)C)c3)cs2)ccc1F (configuration not stated) | ? | ? | ? | 0 | 18.4µM
O=C(c1cccc2ccccc12)N1CCN(c2ccc([N+](=O)[O-])c(N3CCOCC3)c2)CC1 | 9.2µM | 0 | 0 | 0 | 21µM
COc1ccc(C(=O)n2c(SC)nc3cc4c(cc32)OCCO4)cc1 | ? | 0 | 0 | 0 | ?
CCOc1ccccc1CNC(=O)C1CCN(c2nnc(C)c3c(C)n(-c4ccc(C)cc4)nc23)CC1 | 5.8µM | 13µM | ? | -96 | 13µM
CCOc1ccc(CCNC(=O)CCNS(=O)(=O)c2ccc3c(c2)CCN3C(C)=O)cc1OCC | 0 | 0 | 0 | 0 | 0
Cc1ccc(S(=O)(=O)N2C[C@@H]3CCCC[C@@H]3[C@@H](C)[C@H]2c2cn(Cc3ccccc3)c3ccccc23)cc1 | 6.5µM | 0 | 0 | 0 | 7.3µM
O=C(c1cnccn1)N1CCC2(CC1)CN(c1ncccn1)C2 | 0 | - | - | - | 0
c1ccc(C(c2ccccc2)c2noc(CN3CCC(c4ccncc4)CC3)n2)cc1 | 20.6µM | 0 | 0 | 0 | ?
COc1ccc(/C=N/n2cnnc2SCc2ccccc2)cc1 | ? | 0 | 0 | 0 | 21µM
COc1ccc(OC)c(S(=O)(=O)NCCc2ccccc2)c1 | ? | 0 | 0 | 0 | 0
CCOC(=O)c1ccc(NC(=O)c2c(Cl)cc(C)nc2C)cc1 | 3.26µM | 0 | 0 | ? | 5.17µM
O=C(/C=C\Nc1ccccn1)c1ccccc1 | 0 | 0 | 0 | 0 | 0
Cc1ccc2nc(N/N=C/c3ccccc3F)nc(-c3ccccc3)c2c1 | ? | 0 | 0 | -53 | ?
CCO[C@@H]1OC(C(=O)N2CCOCC2)=C[C@H](c2ccc(C(F)(F)F)cc2)[C@H]1CCCO | 15µM | 0 | 0 | 0 | ?
O=C(CSCc1cnn(-c2ccccc2)c1-n1cccc1)N1CCN(Cc2ccccc2)CC1 | ? | 0 | 0 | 0 | 13µM
CCC(C)Nc1nnnc2c1sc1nc3c(cc12)COC(C)(C)C3 (configuration not stated) | ? | 0 | 0 | ? | ?
CCOC(=O)c1cnc2ccc(C)cc2c1NCCO | 0 | 0 | 0 | 0 | 0
